Shown are actives, neighbours in structure and some others; about 3.5% of the full set was active somewhere.
Anthrax LF inh2 – anthrax lethal factor protease inhibition. P15917. multiplex microsphere protease cleavage assay, LF. AID 588501. hit rate 0.12% among 360,000. inhibition, % at 10 µM; also: plate controls were buffer without enzyme for full effect and enzyme alone for no effect
BoNT F protease – BoNT F light chain protease inhibition. inhibition, % at 10 µM. hit rate 0.22% among 360,000. Multiplex microsphere protease cleavage assay, flow cytometry. AID 588497; in the data active = inhibition above about 35%, passing the limit was not always enough; inconclusive = no clear call, values can overlap the other calls; also: plate controls were buffer without enzyme for full effect and enzyme alone for no effect
Bead autofluor – compound fluorescence in toxin protease inhibitor counterscreen; hit rate 3.1% among 360,000; fluorescence intensity (concentration not given with the values); compound autofluorescence counterscreen, microsphere flow cytometry; active compounds read high; in the data active = fluorescence intensity above about 16000; inconclusive = no clear call, values can overlap the other calls
BoNT A protease – blocks Botulinum neurotoxin A light chain protease; inhibition, % at 10 µM; AID 588499; multiplex microsphere protease substrate cleavage, flow cytometry; hit rate 0.17% among 360,000; also: plate controls were buffer without enzyme for full effect and enzyme alone for no effect
BoNT-A LC CP1 – inhibitors of Botulinum neurotoxin A light chain protease; multiplex microsphere protease assay, flow cytometry; shares compounds with BoNT F protease; inhibition, % at 10 µM; hit rate 3% among 720; in the data active = inhibition above about 32%
BoNTF LC inh 1 – blocks botulinum neurotoxin F light chain protease | 720 tested, under 10 active | multiplex microsphere protease cleavage assay, flow cytometry | AID 602140 | shares compounds with BoNT F protease | inhibition, % at 10 µM; call rule not given here
LF protease CP1 – blocks anthrax lethal factor protease; shares compounds with BoNT F protease; multiplex microsphere protease cleavage assay, LF; inhibition, % at 10 µM; 720 tested, under 10 active; AID 602142; call rule not given here
Starred values were filed as active, the others as inactive; ? = inconclusive; nt = no result given. Rule as the data show it, unless noted: active = inhibition above about 30%; inconclusive = no clear call, values can overlap the other calls; inactive = below that.

SMILES | Anthrax LF inh2 | BoNT F protease | Bead autofluor | BoNT A protease | BoNT-A LC CP1 | BoNTF LC inh 1 | LF protease CP1
COc1ccc(C(=O)Nc2ccc3c(c2)nc2n3CCSC2)cc1 | 2.4 | 38.1* | 4353 | 6.9 | -0.1 | -1.3 | -5.0
COc1cc(NC(=O)COC(=O)Cn2cnc3c2c(=O)n(C)c(=O)n3C)cc(OC)c1 | -1.8 | 1.1 | 4009 | -0.4 | nt | nt | nt
O=C(O)c1ccc(NS(=O)(=O)c2cccc(C(=O)Nc3ccc(Br)cc3)c2)cc1 | 30.7* | ? | 4139 | -2.0 | -0.8 | -0.1 | 1.1
COc1ccc(-c2ccnc(SCC(=O)c3ccc(Cl)cc3)n2)cc1 | 37.6* | 70.0* | 6905 | 7.9 | 0.3 | -4.1 | -2.0
Cc1ccccc1-c1ccc(=O)n(CC(=O)Nc2ccc(C(=O)N3CCCC3)cc2)n1 | 3.8 | -7.2 | 6630 | -0.5 | nt | nt | nt
CC1(C)CC(CC(=O)O)(c2ccc(F)cc2)CCO1 (stereo not drawn) | -0.9 | -5.9 | 6163 | -0.3 | nt | nt | nt
CC(OC(=O)/C(C#N)=C/c1ccc(N(C)C)cc1)C(=O)N(C)Cc1ccccc1 (stereo not drawn) | 5.1 | 16.7 | 5241 | 16.1 | nt | nt | nt
COc1cc(-c2ncc3ccccn23)cc(OC)c1OC | 1.7 | -2.7 | 3354 | 0.2 | 0.7 | -14.4 | -7.5
CC(=O)Oc1c(/C=C(\C#N)C(N)=O)[nH]c2ccccc12 | 0.7 | 0.8 | 2674 | 0.9 | nt | nt | nt
Cc1cccc(NC(=O)c2sc3nc(-c4ccccc4)cn3c2C)n1 | 5.0 | 1.8 | 12530 | 2.0 | nt | nt | nt
CC(C)n1c(NCc2ccccc2O)nc2ccccc21 | 0.8 | 48.7* | 3793 | -1.4 | -0.5 | -2.9 | -0.7
O=C1CCN(Cc2ccccc2)C(=O)N1 | -3.5 | 2.5 | 4182 | 0.1 | nt | nt | nt
Nc1ccc(-c2nnn(CC(=O)N3CCCCC3)n2)cc1 | 46.5* | ? | 3071 | 1.2 | -0.9 | -2.3 | -4.5
O=C(Cn1c(=O)c2sccc2n(Cc2cccc([N+](=O)[O-])c2)c1=O)NCCc1ccccc1 | -1.4 | -5.5 | 2428 | -0.5 | nt | nt | nt
OC(CNCc1ccccc1F)COc1cccc2ccccc12 (stereo not drawn) | 5.8 | 35.4* | 3445 | 2.3 | 0.6 | -8.4 | 0.2
Nc1cccc(Nc2nc(OC(C(F)(F)F)C(F)(F)F)nc(OC(C(F)(F)F)C(F)(F)F)n2)c1 | -5.7 | 2.5 | 3099 | -1.0 | nt | nt | nt
Cc1cc(C)n2c(Nc3c(C)cccc3C)c(CC(C)C)nc2n1 | -11.2 | -0.3 | 4480 | -1.1 | nt | nt | nt
COc1ccc(CCNC(=O)CCCc2ccccc2)cc1OC | 9.6 | 34.7* | 3365 | 1.9 | -0.1 | -5.4 | 2.1
CCOC(=O)c1c[nH]c2c(Cl)c(Cl)ccc2c1=O | 3.9 | 10.2 | 3885 | 0.2 | nt | nt | nt
COc1ccc(S(=O)(=O)N2CCOCC2)cc1NC(=O)C1CC1 | -2.8 | -4.1 | 3980 | 0.4 | nt | nt | nt
O=C1COc2ccccc2N1Cc1ccccc1Cl | -2.3 | 3.9 | 9192 | -0.8 | nt | nt | nt
CCOc1cc(CNCC(O)c2ccccc2)cc(Cl)c1OC (stereo not drawn) | -0.8 | 41.4* | 2453 | 3.6 | 0.8 | -10.8 | -2.5
O=C1CC(N2CCN(c3ccc(Cl)cc3)CC2)C(=O)N1c1ccc(F)cc1 (stereo not drawn) | -3.3 | 56.5* | 3880 | 2.6 | -1.5 | 1.1 | -3.0
Cc1cc2ccccc2n1CCNC(=O)c1ccccc1 | ? | ? | 1420 | ? | 24.0 | -6.4 | 17.4
Cc1csc2c(=O)sc(NC(=O)c3cccs3)nc12 | ? | 32.3 | 3644 | 7.5 | nt | nt | nt
SMILES | Anthrax LF inh2 | BoNT F protease | Bead autofluor | BoNT A protease | BoNT-A LC CP1 | BoNTF LC inh 1 | LF protease CP1
COc1cccc(CN2CCSCC2)c1OC | -21.2 | 10.9 | 3808 | 1.9 | nt | nt | nt
Cc1ccc(C(=O)Nc2ccccc2C(=O)O)cc1S(=O)(=O)Nc1ccccc1 | nt | nt | nt | nt | -0.1 | -2.2 | -4.9
CC(C)N(Cc1ccccc1)C(=O)CC(=O)N(Cc1ccccc1)C(C)C | 12.2 | 36.2* | 5070 | 8.7 | 0.1 | -3.7 | -1.9
CCOC(=O)NCc1ccc2c(c1)cc(C)n2C | 41.8* | 21.5 | 13397 | 41.3* | -0.1 | -7.5 | -1.2
Cn1c(=O)n(C)c2cc([N+](=O)[O-])c(N3CCN(S(=O)(=O)c4ccc(C(C)(C)C)cc4)CC3)cc21 | -4.0 | -2.5 | 11660 | -0.5 | nt | nt | nt
CS(=O)(=O)N1CCN(C(=O)c2ccncc2)CC1 | -10.5 | 2.7 | 3022 | -0.2 | nt | nt | nt
CCOC(=O)C1=CCN(S(=O)(=O)c2ccc(F)cc2)C1c1cccc(F)c1 (stereo not drawn) | -5.8 | 15.1 | 3963 | 0.6 | nt | nt | nt
CCc1c(C)nn(C(=O)/C(C#N)=C\N(C)C)c1C | -4.1 | -1.5 | 3582 | -1.4 | nt | nt | nt
CCCC(CCC)c1nc2ccncc2[nH]1 | 0.2 | 40.8* | 2311 | 3.2 | 2.4 | 1.5 | 1.6

Compound activity: PubChem, NMMLSC
